# Measured values published in PubChem BioAssay (Tox21).
# Records with an inconclusive call do not appear. A call without a number means that no potency is given here. Some structures have more than one record in an assay (separate samples or runs), and their calls can disagree. The source made the active and inactive calls. Calls come from the whole dose curve.
# How the values were obtained:
# [1] = target: Acetylcholinesterase (Homo sapiens) (UniProt P22303); test: Acetylcholinesterase (AChE) small molecule antagonists: colormetric cell-based qHTS assay (AID 1347395); note: nearly all actives have a fitted effect of over 30% in size; note: potency is the fitted concentration of half-maximal effect
# Method in brief: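 Endogenous AChE of human neuroblastoma SH-SY5Y cells was measured with an Ellman-type DTNB/acetylthiocholine mix. Compound pretreatment lasted 30 min at 37 C; substrate reaction ran 90 min at 37 C.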
# [2] = target: Acetylcholinesterase (Homo sapiens) (UniProt P22303); test: Acetylcholinesterase (AChE) small molecule antagonists: enzyme-based qHTS assay (AID 1347397); conditions: Potency: AChE enzyme activity inhibition; outcome: AChE enzyme activity inhibition; note: nearly all actives have a fitted effect of over 55% in size; note: potency is the fitted concentration of half-maximal effect
# Method in brief: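 Absorbance-based detection of thiocholine with DTNB served as the read-out. Recombinant human AChE was exposed to compound for 30 min at RT before a 10 min RT incubation with acetylthiocholine.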
# [3] = target: Acetylcholinesterase (Homo sapiens) (UniProt P22303); test: Acetylcholinesterase (AChE) small molecule antagonists: fluorescence cell-based qHTS assay (AID 1347398); conditions: Potency: AChE activity; outcome: AChE activity; note: nearly all actives have a fitted effect of over 50% in size; note: potency is the fitted concentration of half-maximal effect
# Method in brief: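 Fluorimetric cell-based assay: intact SH-SY5Y cells, 30 min compound preincubation at 37 C, acetylthiocholine substrate with thiol probe Thiolite Green, 40 min RT development, fluorescence 490/520 nm.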
# [4] = target: Acetylcholinesterase (Homo sapiens) (UniProt P22303); test: Acetylcholinesterase (AChE) small molecule antagonists: enzyme-based qHTS assay with human liver microsomes (AID 1347399); conditions: Potency: qHTS inhibition; outcome: qHTS inhibition; note: nearly all actives have a fitted effect of over 60% in size
# Method in brief: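 Recombinant human AChE (50 mU/mL in the enzyme mix) and human liver microsomes (0.25 mg/mL final) were preincubated with compound and NADPH (0.25 mg/mL final) for 30 min at 37 C. Acetylthiocholine/DTNB was then added; thiocholine was read colorimetrically after 10 min at room temperature.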
# Chain of Acetylcholinesterase (Homo sapiens) (P22303 whole entry, looked up): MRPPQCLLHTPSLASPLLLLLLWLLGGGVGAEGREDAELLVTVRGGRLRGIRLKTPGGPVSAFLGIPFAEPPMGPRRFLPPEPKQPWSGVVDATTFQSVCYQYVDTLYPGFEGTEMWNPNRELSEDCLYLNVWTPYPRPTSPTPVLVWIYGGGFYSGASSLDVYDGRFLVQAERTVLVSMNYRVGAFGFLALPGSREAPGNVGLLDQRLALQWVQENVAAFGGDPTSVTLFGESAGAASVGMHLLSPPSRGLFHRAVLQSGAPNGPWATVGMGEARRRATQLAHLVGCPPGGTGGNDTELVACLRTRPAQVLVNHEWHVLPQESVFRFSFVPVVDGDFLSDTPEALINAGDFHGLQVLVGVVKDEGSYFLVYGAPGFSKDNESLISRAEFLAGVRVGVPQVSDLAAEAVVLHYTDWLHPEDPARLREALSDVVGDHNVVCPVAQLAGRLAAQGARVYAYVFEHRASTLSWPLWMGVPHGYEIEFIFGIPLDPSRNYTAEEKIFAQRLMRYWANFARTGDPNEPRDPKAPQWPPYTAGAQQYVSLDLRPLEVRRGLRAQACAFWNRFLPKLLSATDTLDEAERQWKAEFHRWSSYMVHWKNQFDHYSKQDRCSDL
SMILES,Potency [1],Potency [2],Potency [3],Potency [4],"activity, negative = inhibition [1]","activity change, negative = inhibition [2]","activity change, negative = inhibition [3]","activity change, negative = inhibition [4]"
CCCCN(CCCC)C(=S)SSC(=S)N(CCCC)CCCC,inactive,inactive,inactive,inactive,–,–,–,–
CO[C@@H]1[C@H](OC(=O)/C=C/C=C/C=C/C=C/C(=O)O)CC[C@]2(CO2)[C@H]1[C@@]1(C)O[C@@H]1CC=C(C)C,inactive,inactive,inactive,inactive,–,–,–,–
O=C(O)c1ccc(OCCCOc2ccc(C(=O)O)cc2)cc1,inactive,inactive,inactive,inactive,–,–,–,–
CCCCCCCCOc1ccccc1C(=O)Nc1ccc(C(=O)OCC[N+](C)(CC)CC)cc1,24.5 µM (active),38.9 µM (active),12.3 µM (active),inactive,–,–,–,–
O=Cc1ccc(C(=O)O)cc1,inactive,inactive,inactive,inactive,–,–,–,–
COC(OC)C(C)c1ccccc1 (stereo not given),inactive,inactive,inactive,inactive,–,–,–,–
C/C=C(\C)C=O,inactive,inactive,inactive,inactive,–,–,–,–
Cc1cccc(O)c1,inactive,inactive,inactive,inactive,–,–,–,–
O=c1[nH]nnc2ccccc12,inactive,inactive,inactive,inactive,–,–,–,–
C[C@H]1O[C@H](O[C@H]2[C@H](O)[C@@H](O)[C@@H](O[C@H]3[C@H](O)[C@@H](O)[C@H](O)O[C@@H]3CO)O[C@@H]2CO)[C@H](O)[C@@H](O)[C@@H]1N[C@H]1C=C(CO)[C@@H](O)[C@H](O)[C@H]1O,inactive,inactive,inactive,inactive,–,–,–,–
CC1=C(/C=C/C(C)=C/C=C/C(C)=C/C(=O)O)C(C)(C)CCC1,inactive,inactive,inactive,inactive,–,–,–,–
COC(=O)c1ccc(C=O)cc1,inactive,inactive,inactive,inactive,–,–,–,–
Cc1occc1SSc1ccoc1C,inactive,inactive,inactive,inactive,–,–,–,–
c1cc(C(c2ccc(OCC3CO3)cc2)c2ccc(OCC3CO3)cc2)ccc1OCC1CO1 (stereo not given),inactive,inactive,inactive,inactive,–,–,–,–
CCOC(=O)c1c(C)n(C)c2ccc(O)cc12,inactive,inactive,inactive,inactive,–,–,–,–
NCCOCCOCCN,inactive,inactive,inactive,inactive,–,–,–,–
CNCC[C@@H](Oc1ccccc1C)c1ccccc1,inactive,inactive,inactive,inactive,–,–,–,–
CCCC(=O)C(C)=O,inactive,inactive,inactive,inactive,–,–,–,–
C[C@]12CC[C@@H]3c4ccc(O)cc4CC[C@H]3[C@@H]1CC[C@H]2O,inactive,inactive,inactive,inactive,–,–,–,–
O=c1n(CC2CO2)c(=O)n(CC2CO2)c(=O)n1CC1CO1 (stereo not given),inactive,inactive,inactive,inactive,–,–,–,–

SMILES,Potency [1],Potency [2],Potency [3],Potency [4],"activity, negative = inhibition [1]","activity change, negative = inhibition [2]","activity change, negative = inhibition [3]","activity change, negative = inhibition [4]"
CN1CCCN(C(c2ccccc2)c2ccc(Cl)cc2)CC1 (stereo not given),inactive,inactive,inactive,inactive,–,–,–,–
CCCCCCCC(=O)[O-].CCCCCCCC(=O)[O-].[Zn+2],inactive,inactive,inactive,inactive,–,–,–,–
CC1(C)O[C@H]2CC(=O)OC[C@]23[C@H]2CC[C@@]4(C)[C@H](c5ccoc5)OC(=O)[C@H]5O[C@]54[C@]2(C)C(=O)C[C@@H]13,inactive,inactive,inactive,inactive,–,–,–,–
CCCCCCc1ccc(-c2ccc(C#N)cc2)cc1,inactive,inactive,inactive,inactive,–,–,–,–
CC(CN(C)C)C(C)(O)Cc1ccc(Cl)cc1 (stereo not given),inactive,inactive,inactive,inactive,–,–,–,–
C=CC(=O)CCCCC,inactive,inactive,inactive,inactive,–,–,–,–
CC1=CC[C@H](C(C)C)C=C1,inactive,inactive,inactive,inactive,–,–,–,–
COc1ccccc1/C=C/C=O,inactive,inactive,inactive,inactive,–,–,–,–
O=C(O)c1ccccc1NCCc1ccccc1,inactive,inactive,inactive,inactive,–,–,–,–
O=C(O)c1ccccc1C(=O)O,inactive,inactive,inactive,inactive,–,–,–,–
COc1ccccc1N1CCN(CC(O)COc2cccc3ccccc23)CC1 (stereo not given),inactive,inactive,inactive,inactive,–,–,–,–
O=C(O)c1ccccc1S,inactive,inactive,inactive,inactive,–,–,–,–
CC(C)(C)CC(=O)OCC(=O)[C@@]1(O)CC[C@H]2[C@@H]3CCC4=CC(=O)C=C[C@]4(C)[C@H]3[C@@H](O)C[C@@]21C,inactive,inactive,inactive,inactive,–,–,–,–
O=C(O)COc1nn(Cc2ccccc2)c2ccccc12,inactive,inactive,inactive,inactive,–,–,–,–
C#CC(C)N(C)C(=O)Nc1ccc(Cl)cc1 (stereo not given),inactive,inactive,inactive,inactive,–,–,–,–
NC(=O)c1ncn([C@@H]2O[C@H](CO)[C@@H](O)[C@H]2O)n1,inactive,inactive,inactive,inactive,–,–,–,–
CCOC(=O)C(F)(F)F,inactive,inactive,inactive,inactive,–,–,–,–
CC1(C)O[C@@H]2C[C@H]3[C@@H]4C[C@H](F)C5=CC(=O)CC[C@]5(C)[C@H]4[C@@H](O)C[C@]3(C)[C@]2(C(=O)CO)O1,inactive,inactive,inactive,inactive,–,–,–,–
O=C1CCCCCCCCCCCN1,inactive,inactive,inactive,inactive,–,–,–,–
CCO[Si](C)(CCCOCC1CO1)OCC (stereo not given),inactive,inactive,inactive,inactive,–,–,–,–

SMILES,Potency [1],Potency [2],Potency [3],Potency [4],"activity, negative = inhibition [1]","activity change, negative = inhibition [2]","activity change, negative = inhibition [3]","activity change, negative = inhibition [4]"
CC(C)(C)c1ccc(CCC=O)cc1,inactive,inactive,inactive,inactive,–,–,–,–
O=C(O)Cc1cccc(-c2cc(CCCCCCc3ccc(O[C@H]4O[C@H](CO)[C@@H](O)[C@H](O)[C@@H]4O)c(-c4cccc(CC(=O)O)c4)c3)ccc2O[C@H]2O[C@H](CO)[C@@H](O)[C@H](O)[C@@H]2O)c1,–,–,–,–,1.5% [at 0.435 µM] (inactive),1.01% [at 0.435 µM] (inactive),5.75% [at 0.439 µM] (inactive),-1.17% [at 0.435 µM] (inactive)
CCNC(=S)NCC,inactive,inactive,inactive,inactive,–,–,–,–
CC/C=C\CCOC(=O)CC,inactive,inactive,inactive,inactive,–,–,–,–
CC(=O)Oc1ccc(C2(c3ccc(OC(C)=O)cc3)Oc3ccccc3NC2=O)cc1,inactive,inactive,inactive,inactive,–,–,–,–
O=S(=O)(O)CCCN1CCOCC1,inactive,inactive,inactive,inactive,–,–,–,–
C=CC(C)(C)O,inactive,inactive,inactive,inactive,–,–,–,–
O=Nc1ccc(O)cc1,inactive,inactive,inactive,inactive,–,–,–,–
CCCCCCCCC(=O)O,3.07 µM (active) and inactive,inactive,inactive,inactive,–,–,–,–
CCCCCCCC(=O)O,inactive,inactive,inactive,inactive,–,–,–,–
C/C(Cl)=C/CCl,inactive,inactive,inactive,inactive,–,–,–,–
CCO[Si](CC)(OCC)OCC,inactive,inactive,inactive,inactive,–,–,–,–
CC(=O)O[C@@H]1CC2C3CCc4cc(OC(=O)c5ccccc5)ccc4C3CCC2(C)[C@H]1OC(C)=O (stereo not given in full),inactive,inactive,inactive,inactive,–,–,–,–
CN(C)CCN(Cc1ccsc1)c1ccccn1,inactive,inactive,inactive,inactive,–,–,–,–
CC1(N)CCC(C(C)(C)N)CC1 (stereo not given),inactive,inactive,inactive,inactive,–,–,–,–
C=CCCCCCCCC,inactive,inactive,inactive,inactive,–,–,–,–
Clc1cc(Cl)nc(Cl)n1,inactive,inactive,inactive,inactive,–,–,–,–
CCCCCCCCCCCCCCCO,inactive,inactive,inactive,inactive,–,–,–,–
COC(=O)C1=C(C)NC(C)=C(C(=O)OCC(C)=O)C1c1ccccc1[N+](=O)[O-] (stereo not given),inactive,inactive,inactive,inactive,–,–,–,–
Oc1ccc(Cc2ccccc2)cc1,inactive,inactive,inactive,inactive,–,–,–,–
